Data as given in PubChem BioAssay (NCI).
Compounds without any hit were thinned out: in the full panel of roughly 83,000, 20% have a hit.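 48-hour exposure, single concentration, 96-well plates; percent growth endpoint where 0 means no net growth. Active: below 10.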 Unmarked numbers belong to inactive results. Calls of active or inactive are those of the source.

The compounds below were run on NCI-H23 lung (assay: NCI-60 one-dose screen, 48 h (100 = growth as untreated, 0 = no growth, -100 = all killed)). Conditions: 10 µM unless noted.
With COc1ccc(C(=O)CSc2nnc(-c3cc(-c4ccccc4)nc4ccccc34)o2)cc1 the growth was 109%. O=C(O)c1cc([N+](=O)[O-])ccc1Br was tested, and the growth was 105%. In the case of O=C(Nc1ccc(Oc2ccc(F)cc2)c(Cl)c1)c1cccnn1, the growth is reported as 62.3%. For Cc1cc(-c2ccc(N=Nc3c(S(=O)(=O)O)cc4cc(S(=O)(=O)O)cc(N)c4c3O)c(C)c2)ccc1N=Nc1cc(S(=O)(=O)O)c2ccccc2c1O, the growth was 92.2%. COc1cc2c(cc1OCCCN1CCN(CCCOc3cc4c(cc3OC)C(=O)N3C[C@H](F)C[C@H]3C=N4)CC1)N=C[C@@H]1C[C@@H](F)CN1C2=O gave a growth of 10.5%. For Cc1nc(Cl)cc(N(c2cc(Cl)nc(C)n2)c2ncc(C(=O)Nc3c(C)cccc3Cl)s2)n1, the growth was 78.2%. Cn1cc(-c2noc(-c3cn(C)c4ncc(Br)cc34)n2)c2cc(Cl)ccc21 showed a growth of 75.1%. C=C(C)[C@@H]1CC[C@]2(C(N)=O)CC[C@]3(C)[C@H](CC[C@@H]4[C@@]5(C)C/C(=C/c6cccnc6)[C@H](O)C(C)(C)[C@@H]5CC[C@]43C)[C@@H]12 was tested, and the growth was 28.1% [100 µM]. Work on Nc1nc(Nc2ccccc2)c2ncn(Cc3ccc4c(c3)OCO4)c2n1 yielded a growth of 62.8%. In the case of C[n+]1c2ccccc2nc2c(N)cc(N)cc21, the growth is reported as 71.9%. Work on CCOC(=O)c1cc(C(=O)c2ccc(OC)c(OC)c2)n2ccc(-c3ccccn3)cc12 yielded a growth of 78%. O=C(NNc1ccc(-c2ccccc2)nn1)c1ccccc1 was tested, and the growth was 99.6%. Compound CCOC(=O)c1nc2c3ccccc3ccn2c1C(=O)OC has a growth of 97.2%. In the case of c1cc2ccc3cc2cc1CNCCN1CCNCc2ccc4ccc(cc4c2)CNCCN(CCNC3)CCNCc2ccc3ccc(cc3c2)CNCC1, the growth is reported as -7% (active). In the case of Cn1cc(-c2nnc(-c3cn(C)c4ncc(Br)cc34)s2)c2cc(Br)ccc21, the growth is reported as 99.5%. In the case of O=C1/C(=C/c2cccc(OCc3ccccc3)c2)Oc2cc(OCCN3CCCCC3)ccc21, the growth is reported as 86.4%. CN(Cc1cccc(C(F)(F)F)c1)C(=O)[C@@H](CC(=O)N1CCC(N2CCCCC2)CC1)N1C(=O)[C@@H](N2C(=O)OC[C@@H]2c2ccccc2)[C@H]1/C=C/c1ccccc1 gave a growth of 93.9%. Cc1cc(NN=C(c2ccc(O)cc2)c2ccc(O)cc2)c([N+](=O)[O-])cc1[N+](=O)[O-] gave a growth of 31.9%. Work on CCOC(=O)CCC[P+](c1ccccc1)(c1ccccc1)c1ccccc1 yielded a growth of 87.9%. For CCN(CC)c1ccc(/C=C/c2ccc3cc(C)ccc3[n+]2CC)cc1, the growth was -1.98% (active). O=C(N/N=C/c1ccc([N+](=O)[O-])cc1)c1ccc(Br)o1 showed a growth of 95.5%. With CC(C)C1=NOC(=O)C1=Cc1cn(-c2ccccc2)nc1-c1ccc(Br)cc1 the growth was 85.8%. For COc1ncnc2c(-c3ccccc3)cn(COCc3ccccc3)c12, the growth was 45.8%.

These compounds were tested on NCI-H226 lung in the same assay as above. Conditions: 10 µM unless noted.
NC(=O)CC1C=CCC1 (stereo unspecified) was tested, and the growth was 99.4%. In the case of CC(=O)Nc1ccc(C=Nc2ccc3ccccc3c2)cc1, the growth is reported as 100%. Work on O=[N+]([O-])c1ccc(O)c(-c2nc3ccccc3s2)c1 yielded a growth of 83.7%. Work on CCOC(=O)c1nn(C2CCCCO2)c2ccc(NC(=O)Cn3nnc4ccccc43)cc12 (stereo unspecified) yielded a growth of 109%. COC(=O)c1cc2c(=O)[nH]cc3c2c(n1)CCC3 showed a growth of 112%. With CCCCCn1c(C)cc(/C=C\c2ccc3cc(C)ccc3[n+]2C)c1C the growth was -58.4% (active). With O=c1[nH]c2cc(Cl)c(Cl)cc2n2cc3ncccc3c12 the growth was 89.2%. In the case of c1nc(N2CCOCC2)c2[nH]ccc2n1, the growth is reported as 114%. With CCCC[C@@H](C=O)NC(=O)[C@H](CC(C)C)NC(=O)[C@H](CC(C)C)NC(=O)OCc1ccccc1 the growth was -54.1% (active). For CNC(=O)c1cc(Oc2ccc3nc(NC(=O)c4ccc5ncccc5c4)sc3c2)ccn1, the growth was 68.6%. With CC(C)(C)OC(=O)N1C=C/C(=C\Cn2cc(-c3ccccc3)nn2)CC1 the growth was 72%. CC[C@@H]1NC(=O)[C@@H]2CCCCN2C(=O)[C@@H]2CCCN2C(=O)[C@@H](NC(=O)[C@H](Cc2cc(F)cc(F)c2)NC(=O)Nc2ccc(C3CC3)cc2F)[C@H](C)OC(=O)[C@@H]2C[C@@H](C)CN2C1=O showed a growth of 15.5%. With CCCSc1nc(N)nc2nc[nH]c12 the growth was 103%. Work on O=C(Nc1ccc(F)cc1)c1ccccc1 yielded a growth of 104%. With COc1ccc(-c2ccc(NNC(=O)c3ccc(F)cc3)nn2)cc1OC the growth was 70%. In the case of COc1ccc(C(=O)CSc2nnc(-c3cc(-c4ccccc4)nc4ccccc34)o2)cc1, the growth is reported as 106%. O=C(O)c1cc([N+](=O)[O-])ccc1Br gave a growth of 97.8%. In the case of O=C(Nc1ccc(Oc2ccc(F)cc2)c(Cl)c1)c1cccnn1, the growth is reported as 55%. Cc1cc(-c2ccc(N=Nc3c(S(=O)(=O)O)cc4cc(S(=O)(=O)O)cc(N)c4c3O)c(C)c2)ccc1N=Nc1cc(S(=O)(=O)O)c2ccccc2c1O gave a growth of 90%. COc1cc2c(cc1OCCCN1CCN(CCCOc3cc4c(cc3OC)C(=O)N3C[C@H](F)C[C@H]3C=N4)CC1)N=C[C@@H]1C[C@@H](F)CN1C2=O was tested, and the growth was 17.2%. Work on Cc1nc(Cl)cc(N(c2cc(Cl)nc(C)n2)c2ncc(C(=O)Nc3c(C)cccc3Cl)s2)n1 yielded a growth of 59.3%. Cn1cc(-c2noc(-c3cn(C)c4ncc(Br)cc34)n2)c2cc(Cl)ccc21 showed a growth of 88%. Compound C=C(C)[C@@H]1CC[C@]2(C(N)=O)CC[C@]3(C)[C@H](CC[C@@H]4[C@@]5(C)C/C(=C/c6cccnc6)[C@H](O)C(C)(C)[C@@H]5CC[C@]43C)[C@@H]12 has a growth of 22.8% [100 µM]. In the case of Nc1nc(Nc2ccccc2)c2ncn(Cc3ccc4c(c3)OCO4)c2n1, the growth is reported as 75.1%. In the case of C[n+]1c2ccccc2nc2c(N)cc(N)cc21, the growth is reported as 37.2%. CCOC(=O)c1cc(C(=O)c2ccc(OC)c(OC)c2)n2ccc(-c3ccccn3)cc12 gave a growth of 49.9%. In the case of O=C(NNc1ccc(-c2ccccc2)nn1)c1ccccc1, the growth is reported as 102%. Compound CCOC(=O)c1nc2c3ccccc3ccn2c1C(=O)OC has a growth of 97.2%. c1cc2ccc3cc2cc1CNCCN1CCNCc2ccc4ccc(cc4c2)CNCCN(CCNC3)CCNCc2ccc3ccc(cc3c2)CNCC1 was tested, and the growth was 6.46% (active). Compound Cn1cc(-c2nnc(-c3cn(C)c4ncc(Br)cc34)s2)c2cc(Br)ccc21 has a growth of 91.8%. Compound O=C1/C(=C/c2cccc(OCc3ccccc3)c2)Oc2cc(OCCN3CCCCC3)ccc21 has a growth of 100%. With CN(Cc1cccc(C(F)(F)F)c1)C(=O)[C@@H](CC(=O)N1CCC(N2CCCCC2)CC1)N1C(=O)[C@@H](N2C(=O)OC[C@@H]2c2ccccc2)[C@H]1/C=C/c1ccccc1 the growth was 85.1%. With Cc1cc(NN=C(c2ccc(O)cc2)c2ccc(O)cc2)c([N+](=O)[O-])cc1[N+](=O)[O-] the growth was 99.2%. With CCOC(=O)CCC[P+](c1ccccc1)(c1ccccc1)c1ccccc1 the growth was 108%. In the case of CCN(CC)c1ccc(/C=C/c2ccc3cc(C)ccc3[n+]2CC)cc1, the growth is reported as 21.4%. Work on O=C(N/N=C/c1ccc([N+](=O)[O-])cc1)c1ccc(Br)o1 yielded a growth of 100%. With CC(C)C1=NOC(=O)C1=Cc1cn(-c2ccccc2)nc1-c1ccc(Br)cc1 the growth was 93.7%. COc1ncnc2c(-c3ccccc3)cn(COCc3ccccc3)c12 was tested, and the growth was 66.5%.
